Measurements as given in PubChem BioAssay (NCATS).
Results filed as inconclusive are left out. Activity calls are given as the source filed them. Calls follow the shape of the dose curve; as a rule, active = well fitted curve in the direction sought with a large enough effect; inconclusive = small, poorly fitted or top-dose-only effect, or another doubt; inactive = no such curve, though single readings can be large; an effect the other way counts as inactive or inconclusive.

Biological target: Calcium and integrin-binding protein 1 (Homo sapiens) (UniProt Q99828)
Assay: Primary qHTS for Identification of Calcium Integrin Binding Protein 1 (CIB1) Competitor (AID 1508620); also: potency is read from the fitted curve at half-maximal effect;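 as to activity change, negative = inhibition: GST tagged CIB1 binding a fluorescein labelled alphaIIb integrin peptide tracer; top concentration of the series differs between compounds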
Details: CIB1-GST / FITC-alphaIIb peptide fluorescence polarization; series mostly up to 114 µM; activity change, negative = inhibition: at the top concentration
In short: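 Fluorescence polarization competition: CIB1-GST (1 uM final) preincubated with compound 15 min at room temperature, then FITC-labeled alphaIIb peptide (100 nM final) added for another 15 min. Polarization read at Ex 480/Em 540.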
% is scaled to controls: 0 for no effect and ±100 for the full control effect.

Sequence of Calcium and integrin-binding protein 1 (Homo sapiens) (Q99828 whole entry, looked up): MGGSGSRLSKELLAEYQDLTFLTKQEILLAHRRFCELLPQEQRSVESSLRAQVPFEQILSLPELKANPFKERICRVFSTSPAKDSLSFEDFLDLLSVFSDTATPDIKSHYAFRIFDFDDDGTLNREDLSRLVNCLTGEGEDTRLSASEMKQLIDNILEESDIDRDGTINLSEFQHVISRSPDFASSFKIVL

SMILES | activity change, negative = inhibition | Potency
CC(=O)OC1(c2ccccc2)CCN(CCc2ccccc2)CC1 | -3.69% [at 228 µM] (inactive) | –
CCc1cc(OC)c(C[C@H](C)N)cc1OC | 1.75% [at 228 µM] (inactive) | –
COP(=O)(OC)C(O)C(Cl)(Cl)Cl (stereo unspecified) | 8.75% (inactive) | –
Oc1c(Br)cc(Br)cc1Br | -6.02% (inactive) | –
CC1COC2(c3ccccc3Cl)c3cc(Cl)ccc3NC(=O)CN12 (stereo unspecified) | -3.15% (inactive) | –
C#C[C@]1(O)CC[C@H]2[C@@H]3CCC4=CC(=O)CCC4=C3C=C[C@@]21CC | 4.51% (inactive) | –
C=CCN1CC[C@]23CCCC[C@H]2[C@H]1Cc1ccc(O)cc13 | -7.89% (inactive) | –
O=c1[nH]c2cc(Cl)ccc2n1C1CCNCC1 | -0.277% (inactive) | –
CN1C(=O)CN=C(c2ccccc2)c2cc(Cl)ccc21 | 2.67% (inactive) | –
COc1cc(CC(C)N)c(OC)cc1Br (stereo unspecified) | -0.829% [at 228 µM] (inactive) | –
c1ccc2nc(N3CCNCC3)ccc2c1 | 1.71% (inactive) | –
CCS(=O)(=O)C(C)(C)S(=O)(=O)CC | -8.61% (inactive) | –
CNC(C)Cc1ccccc1OC (stereo unspecified) | -1.54% (inactive) | –
O=C(O)CCCCCCNC1c2ccccc2CCc2ccccc21 | 4.5% (inactive) | –
CC[C@H]1C[C@H]2[C@@H]3CCC4=CC(=O)CC[C@@H]4[C@H]3CC[C@]2(C)[C@H]1O | -2.03% (inactive) | –
C[N+](C)(C)CCOC(=O)C(O)(c1ccccc1)c1ccccc1 | 10.1% (inactive) | –
C[C@H]1C(=O)O[C@@H]2CCN3CC=C(COC(=O)[C@](C)(O)[C@]1(C)O)[C@H]23 | -0.108% (inactive) | –
CCC(=O)O[C@H]1CC[C@H]2[C@@H]3CCC4=CC(=O)CC[C@]4(C)[C@H]3CC[C@]12C | -2.47% (inactive) | –
COc1cc(CC#N)cc(OC)c1OC | -2.92% (inactive) | –

SMILES | activity change, negative = inhibition | Potency
CC(C)[N+](C)(CCC(C(N)=O)(c1ccccc1)c1ccccc1)C(C)C | 8.29% (inactive) | –
O=C(CBr)Nc1ccc(Cl)cc1C(=O)c1ccccc1F | 3.91% (inactive) | –
CCOC(=O)C(c1c(O)c2ccccc2oc1=O)c1c(O)c2ccccc2oc1=O | -13.1% (inactive) | –
C[C@@H]1CC[C@H]2[C@@H](C)C(=O)O[C@@H]3O[C@@]4(C)CC[C@@H]1[C@]32OO4 | -3.95% (inactive) | –
CCCOC(=O)Cc1ccc(OCC(=O)N(CC)CC)c(OC)c1 | 2.45% [at 57.7 µM] (inactive) | –
CC(Cc1ccccc1)NCc1ccccc1Cl (stereo unspecified) | -3.85% (inactive) | –
Nc1ccc(N)cc1 | -9.46% (inactive) | –
C=CC[C@]1(O)CC[C@H]2[C@@H]3CCC4=CC(=O)CCC4=C3C=C[C@@]21C | 0.486% (inactive) | –
C1CN2CCC1CC2 | -2.01% (inactive) | –
CCC(OC(C)=O)C(CC(C)NC)(c1ccccc1)c1ccccc1 (stereo unspecified) | -10.8% [at 228 µM] (inactive) | –
CCOC(=O)NC(C)(C)Cc1ccc(Cl)cc1 | 3.2% (inactive) | –
C=CCOC(Cn1ccnc1)c1ccc(Cl)cc1Cl (stereo unspecified) | -0.397% (inactive) | –
Cc1ncc2n1-c1ccc(Cl)cc1C(c1ccccc1F)=NC2 | 1.42% (inactive) | –
CC(Cc1ccc2c(c1)OCO2)NO (stereo unspecified) | 2.73% [at 228 µM] (inactive) | –
O=C(CCl)c1ccc(Cl)cc1Cl | -14.8% (inactive) | –
C[C@]12Cc3nonc3C[C@@H]1CC[C@@H]1[C@@H]2CC[C@@]2(C)[C@H]1CC[C@]2(C)O | -12.8% (inactive) | –
CC(C)NCC(O)c1ccc(N)c(C#N)c1 (stereo unspecified) | 1.21% (inactive) | –
NCc1cccnc1 | -4.01% (inactive) | –
CC[C@]1(O)CC[C@H]2[C@@H]3CCC4=CCCC[C@@H]4[C@H]3CC[C@@]21C | – | 31.6 µM (active)

System: not listed separately
Assay: Primary qHTS for small molecule stabilizers of the endoplasmic reticulum resident proteome: Secreted ER Calcium Modulated Protein (SERCaMP) assay (AID 1508630)
Details: SH-SY5Y GLuc-SERCaMP (Gaussia luciferase released on ER calcium loss) secretion, thapsigargin, luminescence; series mostly up to 38.4 µM; activity change, negative = inhibition: at the top concentration
In short: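 The SH-SY5Y reporter protocol was run at 3 concentrations up to 38.3 uM (primary) or 11 concentrations (follow-up): 16 h compound, 100 nM thapsigargin for 4 h, then extracellular luciferase luminescence.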

SMILES | activity change, negative = inhibition | outcome
CC(=O)OC1(c2ccccc2)CCN(CCc2ccccc2)CC1 | -25.4% [at 76.3 µM] (inactive) | –
CCc1cc(OC)c(C[C@H](C)N)cc1OC | -16.3% [at 76.3 µM] (inactive) | –
COP(=O)(OC)C(O)C(Cl)(Cl)Cl (stereo unspecified) | -26.7% (inactive) | –
Oc1c(Br)cc(Br)cc1Br | 0.153% (inactive) | –
CC1COC2(c3ccccc3Cl)c3cc(Cl)ccc3NC(=O)CN12 (stereo unspecified) | -27.2% (inactive) | –
C#C[C@]1(O)CC[C@H]2[C@@H]3CCC4=CC(=O)CCC4=C3C=C[C@@]21CC | 6.16% (inactive) | –
C=CCN1CC[C@]23CCCC[C@H]2[C@H]1Cc1ccc(O)cc13 | -24.1% (inactive) | –
O=c1[nH]c2cc(Cl)ccc2n1C1CCNCC1 | -7.56% (inactive) | –
CN1C(=O)CN=C(c2ccccc2)c2cc(Cl)ccc21 | 17.2% (inactive) | –
COc1cc(CC(C)N)c(OC)cc1Br (stereo unspecified) | 66.1% [at 76.3 µM] (inactive) | –
c1ccc2nc(N3CCNCC3)ccc2c1 | -16.2% (inactive) | –
CCS(=O)(=O)C(C)(C)S(=O)(=O)CC | -20% (inactive) | –
CNC(C)Cc1ccccc1OC (stereo unspecified) | 2.83% (inactive) | –
O=C(O)CCCCCCNC1c2ccccc2CCc2ccccc21 | -17.9% (inactive) | –
CC[C@H]1C[C@H]2[C@@H]3CCC4=CC(=O)CC[C@@H]4[C@H]3CC[C@]2(C)[C@H]1O | -2.49% (inactive) | –
C[N+](C)(C)CCOC(=O)C(O)(c1ccccc1)c1ccccc1 | -11.6% (inactive) | –
C[C@H]1C(=O)O[C@@H]2CCN3CC=C(COC(=O)[C@](C)(O)[C@]1(C)O)[C@H]23 | -0.468% (inactive) | –
CCC(=O)O[C@H]1CC[C@H]2[C@@H]3CCC4=CC(=O)CC[C@]4(C)[C@H]3CC[C@]12C | 0.716% (inactive) | –
COc1cc(CC#N)cc(OC)c1OC | -28.8% (inactive) | –

SMILES | activity change, negative = inhibition | outcome
CC(C)[N+](C)(CCC(C(N)=O)(c1ccccc1)c1ccccc1)C(C)C | 8.92% (inactive) | –
O=C(CBr)Nc1ccc(Cl)cc1C(=O)c1ccccc1F | -26.3% (inactive) | –
CCOC(=O)C(c1c(O)c2ccccc2oc1=O)c1c(O)c2ccccc2oc1=O | 12% (inactive) | –
C[C@@H]1CC[C@H]2[C@@H](C)C(=O)O[C@@H]3O[C@@]4(C)CC[C@@H]1[C@]32OO4 | – | inactive
CCCOC(=O)Cc1ccc(OCC(=O)N(CC)CC)c(OC)c1 | 3.45% (inactive) | –
CC(Cc1ccccc1)NCc1ccccc1Cl (stereo unspecified) | 33.1% (inactive) | –
Nc1ccc(N)cc1 | -34.8% (inactive) | –
C=CC[C@]1(O)CC[C@H]2[C@@H]3CCC4=CC(=O)CCC4=C3C=C[C@@]21C | 17.6% (inactive) | –
C1CN2CCC1CC2 | -24.9% (inactive) | –
CCC(OC(C)=O)C(CC(C)NC)(c1ccccc1)c1ccccc1 (stereo unspecified) | 255% [at 76.3 µM] (inactive) | –
CCOC(=O)NC(C)(C)Cc1ccc(Cl)cc1 | -14.6% (inactive) | –
C=CCOC(Cn1ccnc1)c1ccc(Cl)cc1Cl (stereo unspecified) | -29.8% (inactive) | –
Cc1ncc2n1-c1ccc(Cl)cc1C(c1ccccc1F)=NC2 | 6.94% (inactive) | –
CC(Cc1ccc2c(c1)OCO2)NO (stereo unspecified) | 4.57% [at 76.3 µM] (inactive) | –
O=C(CCl)c1ccc(Cl)cc1Cl | 45.2% (inactive) | –
C[C@]12Cc3nonc3C[C@@H]1CC[C@@H]1[C@@H]2CC[C@@]2(C)[C@H]1CC[C@]2(C)O | 4.73% (inactive) | –
CC(C)NCC(O)c1ccc(N)c(C#N)c1 (stereo unspecified) | – | inactive
NCc1cccnc1 | -9.71% (inactive) | –
CC[C@]1(O)CC[C@H]2[C@@H]3CCC4=CCCC[C@@H]4[C@H]3CC[C@@]21C | 7.81% (inactive) | –
